Laboratory results taken from the OligoGym collection.
Also: reference of the scale not given here.

Each sequence was assayed against SLMAP (assay: pooled miR-30 sensor sort-seq; sequence = guide strand). Conditions: shRNA.
In the case of TTCATCTCTAGTACTTGTGATT, the sensor-assay potency score (higher = more potent) is reported as -0.717. In the case of TATTCTTGTACTTCTGCTGTTT, the sensor-assay potency score (higher = more potent) is reported as -0.0967. Work on TTTGTTTACTTGTTCTAGCTAG yielded a sensor-assay potency score (higher = more potent) of 0.257. With ATACTCTTTCTGCACATCCTTT the sensor-assay potency score (higher = more potent) was -0.952. TAATTCTCTTAATTCTTCCTGA was tested, and the sensor-assay potency score (higher = more potent) was 0.412. TTCACTGTCCTTCTCCTCCCGG was tested, and the sensor-assay potency score (higher = more potent) was -0.623. With TTTAATGTTATAAATAATCTGG the sensor-assay potency score (higher = more potent) was -0.423. TCAACTTCTCTAGTTCACCTTG showed a sensor-assay potency score (higher = more potent) of 0.0522.

Each sequence was assayed against SMAD4 in the same assay as above. Conditions: shRNA.
In the case of TTGTATTTTGTAGTCCACCATC, the sensor-assay potency score (higher = more potent) is reported as -1.39. TTACTTGTTGGTGTATTCGTAA showed a sensor-assay potency score (higher = more potent) of -0.078. With TTCCAGGTGATACAACTCGTTC the sensor-assay potency score (higher = more potent) was -1.63. Work on TTAACTTTGAGAACTTCTCTGC yielded a sensor-assay potency score (higher = more potent) of 0.783. TTTGAATTGAATGTCCTTCAGT showed a sensor-assay potency score (higher = more potent) of -0.388. For TAACTCTGTACAAAGACCGCGT, the sensor-assay potency score (higher = more potent) was 0.679. In the case of TTCTTAGCAACCAACCTTGTGC, the sensor-assay potency score (higher = more potent) is reported as -0.338. Sequence TTAGCAACCAACCTTGTGCCTA has a sensor-assay potency score (higher = more potent) of -0.621. TACATTCCAACTGCACACCTTT was tested, and the sensor-assay potency score (higher = more potent) was -0.752. TTACAATACATTATTAACTTAC gave a sensor-assay potency score (higher = more potent) of -0.987. Work on TAGAATGATATACATATCGATG yielded a sensor-assay potency score (higher = more potent) of -1.35. In the case of TTAGGTAGAGTGACGCTGCTTT, the sensor-assay potency score (higher = more potent) is reported as 0.626.

Each sequence was assayed against SMC2 in the same assay as above. Conditions: shRNA.
For TAATTCTTCTTGTTGCTTGTGA, the sensor-assay potency score (higher = more potent) was 0.551. TTCTAGAGCTTCTTGATCCTTC gave a sensor-assay potency score (higher = more potent) of 0.175. For TTTTTGTATTCATACATCCTGG, the sensor-assay potency score (higher = more potent) was -0.581. TACTTTGGTATCTTCAGCCAGC showed a sensor-assay potency score (higher = more potent) of -0.418. Sequence TTGAGTTCTTGAAACTTGGTTA has a sensor-assay potency score (higher = more potent) of 0.137. With TTGTTTATTCTTTAATTCCTGT the sensor-assay potency score (higher = more potent) was -0.411. In the case of TCTACCACCAATAACCACCTGC, the sensor-assay potency score (higher = more potent) is reported as 0.664. With TTCATTTACAGCTTCAAGCTGT the sensor-assay potency score (higher = more potent) was 0.444. With TTTGATTCTCAGTTCATCCTGA the sensor-assay potency score (higher = more potent) was 0.766. With TTCTATTCCAGTTCTTCTCTGG the sensor-assay potency score (higher = more potent) was 0.3. TTCTGGTTTATATTCAACCAAG gave a sensor-assay potency score (higher = more potent) of -1.67. TTGCATTGTTGAACATACCTTC showed a sensor-assay potency score (higher = more potent) of 0.529.

Each sequence was assayed against SMC5 in the same assay as above. Conditions: shRNA.
TTCTCTTTTTGTATATTCCTGA showed a sensor-assay potency score (higher = more potent) of -0.0732. For TAAATCTAAATGTCGCTTCCGT, the sensor-assay potency score (higher = more potent) was 0.849. Sequence TTTCCTTTCTATAACATCTTGC has a sensor-assay potency score (higher = more potent) of 0.304. For TTCTGCAATAATCTCTGTCTAT, the sensor-assay potency score (higher = more potent) was -1.01. For TTGATTTCATCAACTACTCTGA, the sensor-assay potency score (higher = more potent) was 0.124. In the case of TTCTATAACATCTTGCTTCTGT, the sensor-assay potency score (higher = more potent) is reported as 0.581. In the case of TTCATTGTCTTTGTGCTCCAGA, the sensor-assay potency score (higher = more potent) is reported as 0.694. TTTATTGTCACGAACCTCTTTG was tested, and the sensor-assay potency score (higher = more potent) was -0.041.
